The assay has as its target VEGF-A121 (Homo sapiens, UniProt P15692 SEQ:1-121). Put plainly: competition; TR-FRET. The note with it: tags: glycan-biotinylated for SPR/FRET/AlphaLISA; Acro BioSystems, Biolegend; chain copies: 2 (stated); ssRNA; all G 2'-F; A,C,U 2'-OMe; 5' C6NH2; 3' idT. Here is the method: Briefly, for competition TR-FRET, 2-fold dilutions of thermally equilibrated aptamers were made in TR-FRET Buffer (50 mM MOPS, pH 7.4, 125 mM NaCl, 5 mM KCl, 50 μM CHAPS, 0.1 mg/mL BSA, 1 mM CaCl₂, and 1 mM MgCl₂). 5 μL of aptamer or control solution was added to a 15 μL mix of glycan biotinylated […] (5 nM final), ALEXA FLUOR® 647-labeled Aptamer (30 nM final), and Streptavidin-Eu (Perkin Elmer; 2.5 nM final) in a black wall low volume 384 well plate (Greiner). For control, 5 μl of 1000-fold excess of unlabeled parent aptamer or 5 μl TR-FRET buffer alone was added to the mix of ALEXA FLUOR® 647-labeled aptamer, biotin-VEGF-A, and Streptavidin-Eu. The plate was covered with a plate seal and subsequently incubated in the dark for 1 hour at room temperature. The plate was read on a Biotek CYTATION™ 5 plate reader. Samples were excited at 330 nm and fluorescent values were collected at 665 nm. Data analysis was performed by subtracting the background value and plotting as percent inhibition, normalized to baseline in the absence of competitor. The values were fit by [Inhibitor] vs. response-Variable slope (four parameters) using GraphPad Prism Version 7.0 and then normalized to aptamer control to obtain an IC₅₀ relative to parent aptamer. Data is presented as log values of relative IC₅₀.
Activity of each of these variants were tested using a time resolved competition TR-FRET assay, as described in Example 7, in which a labeled parent was competed with increasing concentrations of unlabeled variants for binding to VEGF-A₁₂₁.
Chain of VEGF-A121 (P15692 other isoform, or with tags, fused parts or gaps): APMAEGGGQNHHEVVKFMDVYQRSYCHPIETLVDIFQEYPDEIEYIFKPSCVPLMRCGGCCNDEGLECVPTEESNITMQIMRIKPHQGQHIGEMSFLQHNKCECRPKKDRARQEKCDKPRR
On to “AGGCCGCCUCCGUGCGGAGGGGUUUCAUUAUCCCGUUUGGCGGCUU”, for which the binding signal is 4 fold worse IC50 vs Aptamer 26. In the case of “AGGCCGCCUCCGCGCGGACCGGUUUCAUUACCGGGUUUGGCGGCUU”, the binding signal is ~9 fold worse IC50 vs Aptamer 26. Next, “AGGCCGCCUCCGCGCGGAGAGGUUUCAUUAUCUCGUUUGGCGGCUU”: ~7 fold worse IC50 vs Aptamer 26; “AGGCCGCCUCCGCGCGGAGAGGGUUCAUUCCCUCGUUUGGCGGCUU”: ~9 fold worse IC50 vs Aptamer 26. Consider “AGGCCGCCUCCGCGCGGAGGGGUUCAUAUCCCGUUUGGCGGCUU”, for which the binding signal was ~8 fold worse IC50 vs Aptamer 26.
